Molecules are shown by their SMILES. Results filed as inconclusive are left out. Where a call stands in place of a potency, no number is given. More than one record can exist for a structure, and the calls need not agree. Active and inactive are the calls of the source. Calls follow the shape of the dose curve; as a rule, active = well fitted inhibition curve with a large enough effect; inconclusive = small, poorly fitted or top-dose-only effect; inactive = flat fitted curve, though single readings scatter.
Potency is read from the fitted curve at half-maximal effect.

The test is described as follows: qHTS for Inhibitors of Plasmodium falciparum (7G8) proliferation (AID 504316). Also: nearly all actives have a fitted effect of over 65% in size. To be noted: P. falciparum 7G8 in erythrocytes, SYBR Green DNA, 72 h; series mostly up to 6.7 µM. The source says: Plasmodium falciparum is a virulent malarial parasite that kills 1-2 million people worldwide each year. Malaria not only inflicts tremendous suffering and morbidity on the human population, but has dramatically influenced the course of civilization with profound sociological and economic implications (Shah, S. 2010). Transmitted by mosquitoes, the sporozoite form of the parasite enters the blood stream to infect hepatocytes, where they become merozoites that infect red blood cells (erythrocytes). Within erythrocytes, merozoites begin a […] cycle of growth and division, after which the parasite is released to infect new red blood cells. Gametocytes, which form within erythrocytes as well, circulate in the bloodstream and are ingested by the mosquito, thereby completing the life cycle (see CDC website). To profile malarial lines for differential chemical responses and to identify inhibitors of malarial growth, an assay that measures P. falciparum growth and replication within erythrocytes was employed. This assay uses a DNA binding fluorescent dye (SYBR Green) to detect parasite DNA following cell lysis. Because mature erythrocytes lack DNA, only Plasmodium-derived DNA is detected. The P. falciparum line cp250, derived from a malarial isolate from Cambodia, (Mu, J., et al. 2010) was added to the panel of lines, Dd2, HB3, 7G8 and GB4 in this study. Laboratory of Assay Development and Screening Technology [ADST] and NIH Chemical Genomics Center [NCGC] Boston University, Chemistry Department, Center for Chemical Methodology and Library Development [CMLD-BU] NIH National Institute of Allergy and Infectious Diseases [NIAID]
ADST Assay Protocol Summary: The 1536-well SYBR Green viability assay was based on the method of Bennett et al (2004) and described previously in 1536-well format (Yuan J., et al. 2009). For screening 3 ul culture medium was dispensed into 1536 well black clear bottom plates (Aurora Biotechnologies) using a Multidrop Combi (Thermo Fisher Scientific Inc.), 23 nL compounds in DMSO were added by a pin transfer (Cleveland, P.H. and Koutz, P.J, 2005) using a pin tool-based delivery system (Kalypsys), and 5 ul of erythrocytes infected with P. falciparum one of five lines (cp250, Dd2, HB3, 7G8 or GB4, 0.3% parasitemia, 2.5% hematocrit final concentration) were added. The plates were incubated at 37C in a humidified incubator in 5% CO2 for 72 h, and 2 ul lysis buffer (20 mM Tris HCl, 10 mM EDTA, 0.16% saponin, 1.6% triton X, 10X SYBR Green I (supplied as 10,000X final concentration by Invitrogen) was added to each well. The plates were mixed for 25 sec with gentle shaking and incubated overnight at room temperature in the dark. The following morning, fluorescence intensity at 485(14) nm excitation and 535(25) nm emission wavelengths was measured on an EnVision (Perkin Elmer) plate reader. Plate reads were normalized relative to the control inhibitor (0.29 uM artemisinin) and vehicle (DMSO) wells present on each plate and then corrected by an algorithm using vehicle-only control plates at the beginning and end of the compound plate stack. References Shah, S. (2010). The Fever: how malaria has ruled humankind for 500,000 years. New York, Sarah Crichton Books. CDC web site, http://www.cdc.gov/malaria/about/biology/index.html Mu, J., Myers, R.A., Jiang, H., Liu, S., Ricklefs, S., Waisberg, M., Chotivanich, K., Wilairatana, P., Krudsood, S., White, N.J., et Plasmodium falciparum genome-wide scans for positive selection, recombination hot spots and resistance to antimalarial drugs Nature Genetics 2010, 42, pp 268-271 Bennett TN, Paguio, M., Gligorijevic, B., Seudieu, C., Kosar, A. D., Davidson, E., and Roepe, P. D. Novel, rapid, and inexpensive cell-based quantification of antimalarial drug efficacy Antimicrobial Agents Chemother. 2004, 48(5): pp 1807-10 Yuan J, Johnson RL, Huang RL, Wichterman J, Jiang HY, Hayton K, Fidock DA, Wellems TE, Inglese J, Austin CP, Su XZ. […]
Consider `COc1ccc(O[C@H]2C=C[C@@H](c3ccccc3)O[C@H]2COC(=O)CCC(C)=NO[C@@H](C)c2cc(-c3c(C)cc(C)cc3C)no2)cc1`, for which the Potency entry is “inactive”.

`CCCCC1=CC2=CC(=O)C(C)(OC(=O)c3cnc4ccccc4n3)C(=O)C2=CO1` (stereo not given): the Potency entry is “inactive”.

With `C=C(C)CCN1C(=O)NC(c2cccc(C(F)(F)F)c2)C(C(=O)OC)=C1C` (stereo not given), the Potency entry was “inactive”.

With `COc1cccc([C@@H]2[C@H](C)C[C@H]3CC(=O)N4[C@H](CC(=O)N32)C[C@@H](C)[C@@H]4c2cccc(OC)c2)c1`, the Potency was 1.51 µM (active).

Turning to `COc1cccc([C@H]2Oc3ccc(OC)cc3C(=NOC[C@@H](C)[C@H](OCc3ccccc3)C(C)C)[C@H]2O)c1`, the Potency result was “inactive”.

Take `C=C(C[C@]1(C(=O)OC)C[C@]2(CC=C(C)C)C(=O)C(C(=O)CC(C)C)=C(O)[C@@](CC=C(C)C)(C1)C2=O)C(=O)OC`: the Potency entry is “inactive”.

As for `CC(=CCO)CCO`, the Potency entry was “inactive”.

Regarding `COC[C@H]1O[C@H](c2ccccc2)C=C[C@H]1OCc1cccc(Br)c1`, the Potency entry is “inactive”.

Take `C#CCCCON=C1C[C@@H](O)[C@H](O)[C@H]2[C@@H]3C(=O)N(c4cccc(Oc5ccccc5)c4)C(=O)[C@@H]3CC[C@@H]12`: the Potency result is “inactive”.

For `COC(=O)CC1OC1[C@H](C)[C@@H](OC)C(C)C` (stereo not given in full), the Potency was 1.69 µM (active).

For `CCN(CC)CCCN1C=C2C(=O)C(C)(OC(=O)C3CCCC3)C(=O)C=C2C=C1c1ccsc1` (stereo not given), the Potency entry is “inactive”.

Take `CC1(C)O[C@H]2O[C@H]([C@H](O)CON=C3[C@H]4CCn5c(=O)n(-c6ccccc6)c(=O)n5[C@@H]4[C@H](O)[C@@H]4O[C@H]34)[C@H](O)[C@@H]2O1`: the Potency result is “inactive”.

In the case of `C=C(C)C(=O)C=CC=Cc1ccccc1`, the Potency entry was “inactive”.

In the case of `C[C@H]1Cc2c(COc3ccccc3)nc3c(c2CO1)CN(C(=O)C1CC1)CC3`, the Potency entry was “inactive”.

For `COC(=O)[C@H](COC(C)(C)C)NC(=O)O[C@@H]1C(=O)c2ccc(OC)cc2O[C@H]1c1ccc2c(c1)OCO2`, the Potency entry is “inactive”.

For the compound `CCOC(=O)CN1C(=O)NC(c2ccc(Br)cc2)C(C(=O)OC)=C1C` (stereo not given), the Potency result was “inactive”.

Regarding `COC(=O)CCC(=O)OC1(C)C(=O)C=C2C=C(C3CC3)N(CCc3c[nH]c4ccccc34)C=C2C1=O` (stereo not given), the Potency entry is “inactive”.

With `COC(=O)[C@@H]1[C@@H](c2ccccc2)NC(=O)N(Cc2ccccc2)[C@@H]1C`, the Potency result was “inactive”.

For the compound `COC(=O)[C@H](Cc1ccccc1)NC(=O)O[C@@H]1C(=O)c2cc(OC)ccc2O[C@H]1c1ccc(OC)c(Br)c1`, the Potency result was “inactive”.

For `C=CCN1C(=O)CC[C@@]23C1=NC(C(=O)OC)=C(C(=O)OC)[C@@H]2N(C)c1ccccc13`, the Potency entry is “inactive”.

For the compound `O=C1c2ccccc2C(=O)N1CCCC[C@]12Cc3c(ccc4ccccc34)[C@H](O1)c1c(cc(-c3ccccc3)oc1=O)O2`, the Potency was 0.379 µM (active).

Take `COc1cc(CO[C@H]2C=C[C@@H](c3ccccc3)O[C@H]2CO)cc(OC)c1`: the Potency entry is “inactive”.

Consider `COc1ccc(C(O)C2=CCCC2=O)cc1` (stereo not given), for which the Potency entry is “inactive”.

Take `O=C1[C@H]2[C@@H]3[C@@H](O)[C@H](O)CC(=NOCc4ccccc4)[C@@H]3CC[C@H]2C(=O)N1C[C@@H]1CCCO1`: the Potency entry was “inactive”.

For `COC(=O)C1=C(C)N(CCC(C)O[Si](C)(C)C(C)(C)C)C(=O)N(C(C)=O)C1c1ccccc1` (stereo not given), the Potency result is “inactive”.

Consider `CCCCC1=CC2=C(c3ccco3)C(=O)C(C)(OC(=O)c3ccc(OC)cc3)C(=O)C2=CN1CCN1CCOCC1` (stereo not given), for which the Potency result is “inactive”.

Regarding `COC(=O)CC=C[C@@H](C)[C@H](NC(=O)OCC(Cl)(Cl)Cl)c1cccc(OC)c1`, the Potency entry was “inactive”.

With `CCCCC1=CC2=C(c3ccco3)C(=O)C(C)(OC(=O)c3ccc(OC)cc3)C(=O)C2=CN1CCCN(CC)CC` (stereo not given), the Potency entry was “inactive”.

Regarding `CCCC[C@]12Cc3cc(C#N)ccc3[C@H](O1)c1c(c3cc(F)ccc3oc1=O)O2`, the Potency result was “inactive”.

Regarding `CCOC(=O)NN=C1C[C@@H](O)[C@@H](O)[C@@H]2[C@H]3C(=O)N(c4cccc(Oc5ccccc5)c4)C(=O)[C@@H]3CC[C@@H]12`, the Potency entry is “inactive”.

Turning to `CCN1C(=NCCCOC(C)C)N[C@H](c2ccccc2)[C@H](C(=O)OC)[C@H]1C`, the Potency entry is “inactive”.

For `C=C(Nc1ccc(OC)cc1)C(=O)OC`, the Potency result is “inactive”.

On to `COC(=O)C(C(=O)OC)c1ccccc1[N+](=O)[O-]`, for which the Potency result was “inactive”.

In the case of `CCN1C(=O)NC(c2cccc(C(F)(F)F)c2)C(C(C)=O)=C1C` (stereo not given), the Potency entry is “inactive”.

For the compound `Cc1cccc(C)c1Nc1oc(-c2ccccc2)nc1-c1ccccc1`, the Potency entry is “inactive”.

`COc1cccc([C@@H]2Oc3ccc(Br)cc3C(=O)[C@@H]2OC(=O)N[C@H](C)C2CCCCC2)c1`: the Potency entry was “inactive”.

In the case of `O=C1CCCC=C1C(O)CCOCc1ccccc1` (stereo not given), the Potency entry was “inactive”.

Take `CCN1C(=O)NC(c2cccc(F)c2)C(C(=O)OC)=C1C` (stereo not given): the Potency result was “inactive”.

On to `C[C@H]1Cc2c(COc3ccccc3)nc3c(c2CO1)CN(C(=O)c1cccnc1)CC3`, for which the Potency entry was “inactive”.

For `COc1ccc([C@]23Cc4cc(C#N)ccc4[C@H](O2)c2c(c4ccc(OC)cc4oc2=O)O3)cc1`, the Potency was 1.69 µM (active) and inactive.

These data come from PubChem BioAssay (NCATS).
